Reference: PubChem BioAssay (NCATS)
Several values for one entry are separate records, joined by “and”; a condition that tells them apart may be missing. Identical values can stand only once. Records with an inconclusive call do not appear. Activity calls are given as the source filed them. Calls come from the whole dose curve; as a rule, active = well fitted inhibition curve with a large enough effect; inconclusive = small, poorly fitted or top-dose-only effect; inactive = flat fitted curve, though single readings scatter.

Experiments:
CRL-7250 = normal cell line; test: Cytotoxic Profiling of Annotated Libraries Using Quantitative High-Throughput Screening (AID 1296008); conditions: Five cell lines viability, CellTiter-Glo ATP luminescence, 48-72 h; max response: hits give low values; note: potency is the fitted concentration of half-maximal effect; for max response: % is set by controls: 0 for no effect and ±100 for the full control effect
Outline: (§1)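 Cells exposed to compounds for 48 or 72 hr at 37 degrees Celsius. Viability read as ATP-coupled luminescence with CellTiter-Glo after 10 min at room temperature.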

HEK293 = test: as above; conditions: Five cell lines viability, CellTiter-Glo ATP luminescence, 48-72 h; max response: hits give low values
Outline: as §1

HaCat [1] = test: as above; conditions: Five cell lines viability, CellTiter-Glo ATP luminescence, 48-72 h; max response: hits give low values
Outline: as §1

KB-3-1 = test: as above; conditions: Five cell lines viability, CellTiter-Glo ATP luminescence, 48-72 h; max response: hits give low values
Outline: as §1

NIH3T3 = test: as above; conditions: Five cell lines viability, CellTiter-Glo ATP luminescence, 48-72 h; max response: hits give low values
Outline: as §1

MCC-13 = test: qHTS assay to identify novel small-molecules to repurpose for Merkel cell carcinoma treatment (AID 1296009); conditions: MCC and control cell lines, CellTiter-Glo viability, 72 h; series mostly up to 46 µM; note: potency is the fitted concentration of half-maximal effect
Outline: (§2)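 Dose-response viability screen; 72 hr exposure at 37 degree celsius; CellTiter-Glo added, 10 min room temperature, luminescence read; RLUs scaled between no-cell and DMSO wells.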

MCC-26 = test: as above; conditions: MCC and control cell lines, CellTiter-Glo viability, 72 h; series mostly up to 46 µM
Outline: as §2

MKL-1 = test: as above; conditions: MCC and control cell lines, CellTiter-Glo viability, 72 h; series mostly up to 46 µM
Outline: as §2

MKL-2 = test: as above; conditions: MCC and control cell lines, CellTiter-Glo viability, 72 h; series mostly up to 46 µM
Outline: as §2

PAD = test: qHTS profiling for inhibitors of Plasmodium falciparum proliferation (AID 504749);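 note: 0% = DMSO vehicle and full inhibition = artemisinin control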; conditions: P. falciparum in erythrocytes, SYBR Green DNA, 72 h; series mostly up to 28.7 µM
Outline: (§3)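 Each compound contacts P. falciparum-infected red blood cells for 72 h at 37 C; lysis buffer (Tris, EDTA, saponin, Triton X, SYBR Green I) is added and fluorescence measured next morning; values normalized to controls.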

PC15 = test: as above; conditions: P. falciparum in erythrocytes, SYBR Green DNA, 72 h; series mostly up to 28.7 µM
Outline: as §3

PC26 = test: as above; conditions: P. falciparum in erythrocytes, SYBR Green DNA, 72 h; series mostly up to 28.7 µM
Outline: as §3

PC49 = test: as above; conditions: P. falciparum in erythrocytes, SYBR Green DNA, 72 h; series mostly up to 28.7 µM
Outline: as §3

SC27B = test: as above; conditions: P. falciparum in erythrocytes, SYBR Green DNA, 72 h; series mostly up to 28.7 µM
Outline: as §3

TAB109 = test: as above; conditions: P. falciparum in erythrocytes, SYBR Green DNA, 72 h; series mostly up to 28.7 µM
Outline: as §3

TAB113 = test: as above; conditions: P. falciparum in erythrocytes, SYBR Green DNA, 72 h; series mostly up to 28.7 µM
Outline: as §3

TAB165 = test: as above; conditions: P. falciparum in erythrocytes, SYBR Green DNA, 72 h; series mostly up to 28.7 µM
Outline: as §3

W2 = test: as above; conditions: P. falciparum in erythrocytes, SYBR Green DNA, 72 h; series mostly up to 28.7 µM
Outline: as §3

HEK293T = test: qHTS assay to identify novel small-molecules to repurpose for Merkel cell carcinoma treatment (AID 1296009); conditions: MCC and control cell lines, CellTiter-Glo viability, 72 h; at 44.8 µM (top of the series); note: potency is the fitted concentration of half-maximal effect
Outline: as §2

HACAT [2] = test: as above; conditions: MCC and control cell lines, CellTiter-Glo viability, 72 h; at 44.8 µM (top of the series) unless noted
Outline: as §2
Note: nearly all actives have a fitted effect of over 60% in size.

Cc1[nH]c(C=C2C(=O)Nc3ccc(S(=O)(=O)Cc4c(Cl)cccc4Cl)cc32)c(C)c1C(=O)N1CCC[C@H]1CN1CCCC1
active: Potency (HEK293) 23.5 µM | Potency (MKL-1) 18.7 µM | Potency (MKL-2) 3.72 µM
inactive: max response (CRL-7250) 1.44% | max response (HaCat [1]) -4.31% | max response (KB-3-1) 1.95% | max response (NIH3T3) -20.1% | Potency (MCC-13) | Potency (MCC-26)

CC(C)NCC(O)COc1cccc2[nH]ccc12 (configuration not stated)
inactive: max response (CRL-7250) -21.3% and 3.12% | max response (HEK293) -23% | max response (HaCat [1]) -22.9% and 1.98% | max response (KB-3-1) 13.5% and 2.02% | max response (NIH3T3) -7.28% and 1.44% | Potency (MCC-13) | Potency (MCC-26) | Potency (MKL-1) | Potency (MKL-2)

C[N+](C)(C)CCCCCC[N+](C)(C)C
inactive: outcome (PAD) | outcome (PC15) | Potency (PC26) | outcome (PC49) | Potency (SC27B) | outcome (TAB109) | Potency (TAB113) | Potency (TAB165) | Potency (W2) | max response (CRL-7250) -5.15% | outcome (HEK293) | max response (HaCat [1]) 2.98% | max response (KB-3-1) 21.4% | outcome (NIH3T3) | outcome (HEK293T) | Potency (MCC-13) | Potency (MCC-26) | Potency (MKL-1) | Potency (MKL-2)

COc1cc(Nc2ncc(F)c(Nc3ccc4c(n3)NC(=O)C(C)(C)O4)n2)cc(OC)c1OC
inactive: max response (HaCat [1]) -23.4% | max response (KB-3-1) 2.88% | Potency (MCC-13) | Potency (MKL-1) | Potency (MKL-2)
active: Potency (CRL-7250) 2.31 µM | Potency (HEK293) 8.33 µM | Potency (NIH3T3) 8.2 µM

O=C(OCC#CCSc1nnc(-c2cccc3ccccc23)o1)c1cc2ccccc2s1
inactive: max response (CRL-7250) 3.01% | outcome (HEK293) | max response (HaCat [1]) -10.9% | max response (KB-3-1) -5.32% | outcome (NIH3T3) | outcome (HEK293T) | Potency (MCC-13) | Potency (MCC-26) | Potency (MKL-1) | Potency (MKL-2)

CC1(C)CCC(CN2CCN(c3ccc(C(=O)NS(=O)(=O)c4ccc(NCC5CCOCC5)c([N+](=O)[O-])c4)c(Oc4cnc5[nH]ccc5c4)c3)CC2)=C(c2ccc(Cl)cc2)C1
inactive: max response (CRL-7250) -2.21% and -9.69% | max response (HEK293) -5.37% and -6.15% | max response (HaCat [1]) -24.1% and -27.2% | max response (KB-3-1) 0.966% | max response (NIH3T3) -21% and 4.74% | Potency (MCC-13) | Potency (MCC-26) | Potency (MKL-1)

CO[C@H]1C(=O)[C@]2(C)[C@@H](OC)C[C@H]3OC[C@@]3(OC(C)=O)[C@H]2[C@H](OC(=O)c2ccccc2)[C@]2(O)C[C@H](OC(=O)[C@H](O)[C@@H](NC(=O)OC(C)(C)C)c3ccccc3)C(C)=C1C2(C)C
inactive: max response (CRL-7250) -47% | max response (HEK293) -66.4% | max response (HaCat [1]) -71.6% | max response (NIH3T3) -69.8% | Potency (MCC-13) | Potency (MCC-26) | Potency (MKL-1) | Potency (MKL-2)
active: Potency (KB-3-1) 0.0008 µM

COC1CCC(N(C(=O)C2CCC(C)CC2)c2cc(C3=CCCCC3)sc2C(=O)O)CC1 (configuration not stated)
inactive: max response (CRL-7250) -4.75% | max response (HEK293) -22.6% | max response (HaCat [1]) -16% | max response (KB-3-1) -3.16% | max response (NIH3T3) -0.413% | Potency (MCC-13) | Potency (MCC-26) | Potency (MKL-1) | Potency (MKL-2)

CC(C)(C)c1ccc(C(O)CCCN2CCC(C(O)(c3ccccc3)c3ccccc3)CC2)cc1 (configuration not stated)
inactive: outcome (CRL-7250) | max response (HEK293) -7.01% | max response (HaCat [1]) 1.94% | max response (KB-3-1) -14.6% and -4.64% | max response (NIH3T3) -3.57% | Potency (MCC-13) | Potency (MKL-1) | Potency (MKL-2)

CC(C)(C)OC(=O)N[C@H]1CCCCCC=C[C@@H]2C[C@@]2(C(=O)NS(=O)(=O)C2CC2)NC(=O)[C@@H]2C[C@@H](OC(=O)N3Cc4cccc(F)c4C3)CN2C1=O
inactive: max response (CRL-7250) -21.2% | max response (HEK293) 3.03% | max response (HaCat [1]) -10.7% | max response (KB-3-1) 5.38% | max response (NIH3T3) -0.939% | Potency (MCC-13) | Potency (MCC-26) | Potency (MKL-1) | Potency (MKL-2)

NC1=N[C@@]2(c3cc(NC(=O)c4ccc(F)cn4)ccc3F)COC[C@@H]2CS1
inactive: outcome (CRL-7250) | max response (HEK293) -6.98% | max response (HaCat [1]) -6.87% | max response (KB-3-1) 8.68% | max response (NIH3T3) 4.73% | Potency (MCC-13) | Potency (MCC-26) | Potency (MKL-2)
active: Potency (MKL-1) 10.5 µM

N[C@H](CSC(c1ccccc1)(c1ccccc1)c1ccccc1)C(=O)O
inactive: max response (CRL-7250) -7.2% | outcome (HaCat [1]) | outcome (HACAT [2]) | Potency (MCC-26)
active: Potency (HEK293) 9.35 µM | Potency (NIH3T3) 26.4 µM

CN1CCN(CCOc2cc(OC3CCOCC3)c3c(Nc4c(Cl)ccc5c4OCO5)ncnc3c2)CC1
inactive: max response (KB-3-1) 2.81% and -8.03% | Potency (MKL-1) | Potency (MKL-2)
active: Potency (CRL-7250) 10.3 µM | Potency (HEK293) 26.4 µM and 16.4 µM | Potency (HaCat [1]) 3.32 µM and 366 nM | Potency (NIH3T3) 1.66 µM and 651 nM

CCc1ccc(OCc2ccccc2C(=O)Nc2ccc3nc(C)cc(N)c3c2)cc1
active: Potency (CRL-7250) 10.5 µM | Potency (HEK293) 8.33 µM | Potency (HaCat [1]) 11.8 µM | Potency (NIH3T3) 9.35 µM | Potency (MCC-13) 18.7 µM

CC1(C)Cc2c(sc(NC(=S)NC(=O)c3ccccc3)c2C(=O)O)CO1
inactive: outcome (CRL-7250) | outcome (HEK293) | outcome (HaCat [1]) | outcome (KB-3-1) | outcome (HACAT [2]) | outcome (HEK293T) | Potency (MCC-13) | Potency (MCC-26) | Potency (MKL-1)

O=C(O)c1c(Cl)c(Cl)c(Cl)c(Cl)c1-c1c2cc(I)c(=O)c(I)c-2oc2c(I)c(O)c(I)cc12
inactive: outcome (PAD) | outcome (PC15) | Potency (PC26) | outcome (PC49) | Potency (SC27B) | outcome (TAB109) | Potency (TAB113) | Potency (TAB165) | Potency (W2) | max response (CRL-7250) -20.2% | max response (HEK293) -16.1% | outcome (HaCat [1]) | max response (NIH3T3) -19.3% | outcome (HACAT [2])

CC(=O)O[C@]1(C(C)=O)CC[C@H]2[C@@H]3C=C(Cl)C4=CC(=O)[C@@H]5C[C@@H]5[C@]4(C)[C@H]3CC[C@@]21C
inactive: outcome (PC15) | outcome (PC49) | Potency (SC27B) | max response (CRL-7250) -14.7% and -0.0221% | max response (HaCat [1]) 4.62% and -21.2% | max response (KB-3-1) 2.19% and -8.34% | Potency (MCC-13) | Potency (MCC-26)
active: Potency (HEK293) 13 µM
